The campaign covered roughly 200,000 compounds. About 18,000 (9%) were called active. The sample holds actives, similar compounds and a random draw of the others, so the mix is not that of the screen. Unmarked numbers belong to inactive results. No stated cut-off is given here; in the data, active means inhibition above about 50%; inactive means the rest.
Test: Leishmania major promastigote growth inhibition, primary screen (AID 1063);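 further: promastigotes grown with compound for 44 hours at 28 °C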
Details: Leishmania major promastigotes, resazurin fluorescence viability; at 10 µM; hits give high values
In the case of `CN1CCN(CCNC(=O)Nc2ccc([N+](=O)[O-])cc2)CC1`, the inhibition is reported as -0.61%.
With `CCOC(=O)c1cnc(-n2nc(C)cc2C)nc1NNc1cc(C)nc(-c2ccccc2)n1` the inhibition was 100% (active).
`Cc1ccc2nc(-c3ccncc3)cc(C(=O)Nc3ccc4c(c3)OCCO4)c2c1` gave an inhibition of 5.91%.
With `OCC1(CCOc2ccccc2)CCN(Cc2cn[nH]c2-c2ccccc2)CC1` the inhibition was -2.84%.
In the case of `COc1ccc(CCNC(=O)CC2SC(=Nc3cc(C)cc(C)c3)NC2=O)cc1OC` (stereo not given), the inhibition is reported as 1.72%.
Molecule `O=C(Cc1ccc([N+](=O)[O-])cc1)N/N=C/c1ccco1` has an inhibition of 2.95%.
`COc1ccc(CCN(C)CCN2C(=O)c3ccccc3C2=O)cc1OC` showed an inhibition of -2.69%.
`O=C1c2ccccc2NC(c2ccccn2)N1NS(=O)(=O)c1ccccc1` (stereo not given) gave an inhibition of 2.46%.
Molecule `COCCNCCOCCOc1cccc(OC)c1` has an inhibition of 1.86%.
In the case of `CCOC(=O)Cc1csc(NC(=O)CSc2ccc(Br)cc2)n1`, the inhibition is reported as 77.7% (active).
Molecule `NC(=O)c1c(Nc2nc3c(F)cccc3s2)sc2c1CCCC2` has an inhibition of 0.33%.
For `CS(=O)(=O)n1nc(-c2ccccc2)nc1NCc1ccco1`, the inhibition was -5.02%.
With `CCN(CC)c1ccc(/C=N/Nc2nc(C)cc(C)n2)c(O)c1` the inhibition was 99.8% (active).
Molecule `O=C(NNc1cc(Cl)ccc1Cl)c1cccnc1Cl` has an inhibition of -4.41%.
Molecule `CCc1c(O)nc(SCC(=O)N2CCCCC2)n(-c2ccccc2C)c1=O` has an inhibition of 1%.
In the case of `CCOC(=O)c1nc(Nc2ccc(C(=O)OC)cc2)c2ccccc2n1`, the inhibition is reported as 16.3%.
For `C/C(Cc1ccccc1)=N\NC(=O)CNC(=O)c1cccc(Br)c1`, the inhibition was 51.4% (active).
With `COc1cc(CN2CCN(Cc3ccc(C)cc3)CC2)c([N+](=O)[O-])cc1OC` the inhibition was 53.4% (active).
For `COc1ccc(C2NC(=S)NC3=C2CCc2ccccc23)cc1OC` (stereo not given), the inhibition was 57.7% (active).
For `Cc1ccccc1Nc1nc(N)nc(CSc2ccccc2)n1`, the inhibition was 58.8% (active).
With `CCOc1ccc(NC(=O)CCC(=O)N/N=C/c2ccc([N+](=O)[O-])s2)cc1` the inhibition was 96.6% (active).
`O=C(CSc1nnc2scc(-c3ccc(F)cc3)n12)NCc1ccco1` gave an inhibition of -2.03%.
Molecule `O=C(COc1ccccc1F)NNC(=O)c1ccc(N2CCCCC2)c([N+](=O)[O-])c1` has an inhibition of -1.27%.
In the case of `COc1ccccc1-n1cnc2cc(NS(=O)(=O)c3ccccc3)ccc21`, the inhibition is reported as 98.3% (active).
`CCC(C)NC(=O)CCCc1ccccc1` (stereo not given) gave an inhibition of 13.2%.
In the case of `Cc1ncoc1C(=O)NCCC(c1ccccc1)c1ccccc1`, the inhibition is reported as 1.37%.
Molecule `Cc1cc(C)cc(NC(=O)Cn2cnc3c(nnn3Cc3ccc(F)cc3)c2=O)c1` has an inhibition of -2.51%.
In the case of `CC1CCN(C(=S)c2cccc([N+](=O)[O-])c2)CC1`, the inhibition is reported as -0.83%.
`O=C(CN1C(=O)NC2(CCCC2)C1=O)NCC1CCCO1` (stereo not given) showed an inhibition of -4.12%.
For `Cc1ccc(N(NC(=O)C(C)(C)O)C(=O)c2ccccc2)cc1C`, the inhibition was -3.54%.
With `Cc1ccc(NCc2n[nH]c(=S)n2-c2ccccc2)cc1Cl` the inhibition was -7.27%.
`O=C(O)/C=C/c1ccc(S(=O)(=O)N2CCCCCC2)cc1` showed an inhibition of -3.02%.
For `COc1cc(C)c(C(C)C)cc1S(=O)(=O)n1ccnc1`, the inhibition was 97.8% (active).
`CCCC(=O)N1CCc2[nH]c3ccccc3c2C1` gave an inhibition of -2.11%.
Molecule `O=C(COC(=O)CNC(=O)c1ccccc1F)NCC(F)(F)F` has an inhibition of -0.59%.
In the case of `COC(=O)C(C)N=Cc1ccccc1` (stereo not given), the inhibition is reported as -2.89%.
In the case of `Cc1ccc(NC(=O)CN2CCC(C(N)=O)CC2)cc1[N+](=O)[O-]`, the inhibition is reported as -1.6%.
Work on `O=C(O)/C=C/c1cn(-c2ccccc2)nc1-c1cccs1` yielded an inhibition of -2.18%.
With `CCN(CCCCOC(=O)c1ccc(OC)c(OC)c1)C(C)Cc1ccc(OC)cc1` (stereo not given) the inhibition was 100% (active).
`O=c1c2ccccc2nc(CSc2nnnn2-c2ccccc2)n1-c1ccccc1` showed an inhibition of -5.4%.
In the case of `CCc1ccc(NC(=O)Cn2nc(C)c([N+](=O)[O-])c2C)cc1`, the inhibition is reported as 6.59%.
For `COc1cccc(/C=C/c2ccc3ccccc3n2)c1OC(C)=O`, the inhibition was 75.8% (active).
With `COc1ccc(CNC2CCCCC2)cc1` the inhibition was 72.3% (active).
In the case of `Cc1ccccc1N1CCN(CCCOc2ccc3c(C)cc(=O)oc3c2)CC1`, the inhibition is reported as 42.5%.
For `O=C(N/N=C/c1ccccn1)c1ccc(S(=O)(=O)N2CCCCCC2)cc1`, the inhibition was -3.79%.
For `CCn1c(SCc2ccc(C)cc2)nnc1-c1nn(-c2ccccc2)ccc1=O`, the inhibition was 5.13%.
For `O=C(NCCc1ccccc1)C1CCC(Cn2c(=O)c3ccccc3n(Cc3cccnc3)c2=O)CC1` (stereo not given), the inhibition was 73.5% (active).
`CCNC(=S)NNC(=O)c1ccc2ncccc2c1` showed an inhibition of -8.24%.
`COc1ccc(C(=O)Oc2cc(/C=N/NS(=O)(=O)c3ccc(C)cc3)ccc2OC)cc1` showed an inhibition of 0.27%.
Work on `Cc1ccc(S(=O)(=O)c2ccc(Oc3ccccc3)cc2)cc1` yielded an inhibition of -3.38%.
Molecule `Cc1cc(/C=C2\SC(=Nc3ccc(N4CCOCC4)cc3)N(C)C2=O)c(C)n1-c1cccnc1` has an inhibition of 0.4%.
In the case of `Cc1cc(C)c(C(N)=O)c(Cl)n1`, the inhibition is reported as -12.9%.
For `Cc1cc(C)c(S(=O)(=O)NCCCN2CCOCC2)cc1Br`, the inhibition was 94.6% (active).
In the case of `Cc1cccc(N2CCN(c3ccc(C(N)=O)cc3[N+](=O)[O-])CC2)c1C`, the inhibition is reported as 2.25%.
Work on `COC(=O)N/N=C/c1ccc(/C=N/NC(=O)OC)cc1` yielded an inhibition of -5.23%.
`COc1ccc(CCNC(=O)c2cc3sccc3n2C)cc1OC` gave an inhibition of 7.15%.
Molecule `Cc1c(NC(=O)CSc2nnnn2-c2ccc(C(=O)O)cc2)c(=O)n(-c2ccccc2)n1C` has an inhibition of -3%.
In the case of `COc1cccc(/C=N/Nc2ncc(C(F)(F)F)cc2Cl)c1O`, the inhibition is reported as 28.2%.
In the case of `O=c1cc(CN2CCN(S(=O)(=O)/C=C/c3ccccc3)CC2)c2ccc(O)cc2o1`, the inhibition is reported as 67.8% (active).
With `Cc1ccc(O)c(NC(=S)NC(=O)COc2ccc(Br)cc2)c1` the inhibition was -2.21%.
In the case of `O=C(Nc1ccc(S(=O)(=O)N2CCCC2)cc1Cl)C1=COCCO1`, the inhibition is reported as 13.3%.
With `Cc1cccc(NS(=O)(=O)c2ccc(C)c(C(N)=O)c2)c1` the inhibition was -3.69%.
For `O=C(Nc1nnc(C2COc3ccccc3O2)o1)c1ccc(F)cc1` (stereo not given), the inhibition was 84.8% (active).
With `CC(Nc1nc(N2CCCC2)nc2ccccc12)c1ccccc1` (stereo not given) the inhibition was 100% (active).
With `COc1cccc(-c2nn(C)c3sc(C(=O)N4CCN(c5ccccc5)CC4)cc23)c1` the inhibition was 20.1%.
Work on `CN1CCN(CC#CCC2(O)c3ccccc3-c3ccccc32)CC1` yielded an inhibition of -6.57%.
Work on `CCS(=O)(=O)C1=NSC2=NC(=O)/C(=C\c3cc(C)n(-c4cccc(OC)c4)c3C)C(=N)N21` yielded an inhibition of -2.58%.
For `CC(=O)NCCC(=O)Nc1cc(S(=O)(=O)N2CCOCC2)ccc1N1CCOCC1`, the inhibition was 0.47%.
Work on `CC1CCN(c2ccc(C(=O)NCc3ccc4c(c3)OCO4)cc2[N+](=O)[O-])CC1` yielded an inhibition of 1.95%.
`CC1CCCCC1NC(=O)COC(=O)Cc1ccc(Br)cc1` (stereo not given) gave an inhibition of -8.18%.
`CN(CC(=O)NC1CCCC1)S(=O)(=O)c1cnc[nH]1` showed an inhibition of -0.93%.
Molecule `O=C(Cc1cc(=O)[nH][nH]1)N/N=C/c1ccccc1[N+](=O)[O-]` has an inhibition of -6.04%.
`O=C(NNC1=NCCC1)c1cccc(S(=O)(=O)N2CCCCC2)c1` showed an inhibition of -5.29%.
In the case of `O=C(Nc1ccccc1)c1ccc2c(c1)OCO2`, the inhibition is reported as -3.43%.
In the case of `S=c1[nH]nc2c3c4c(sc3ncn12)CCCC4`, the inhibition is reported as 72.6% (active).
`O=C(Nc1ccccc1)Nc1ccccc1C(=O)NCc1ccco1` gave an inhibition of 4.53%.
For `Cc1ccc(C)c(NC(CC(=O)c2ccccc2)C(=O)OCC(=O)c2cccs2)c1` (stereo not given), the inhibition was 17.1%.
For `Cc1nn2cc(-c3ccc(Cl)cc3)cnc2c1Br`, the inhibition was -2.01%.
In the case of `CCOC(=O)c1ccc(NC(=S)N2CCCC2)cc1`, the inhibition is reported as 1.46%.
In the case of `CN(CC(=O)N1CCN(c2ccccc2)CC1)S(=O)(=O)c1cccs1`, the inhibition is reported as -7.19%.
`Cc1cc(NC(=O)CSc2nc3c(cc2C#N)CCCCC3)no1` showed an inhibition of 2.09%.
In the case of `O=C(N/C(=C\c1ccc(F)cc1)C(=O)N1CCCCCC1)c1ccccc1`, the inhibition is reported as -5.92%.
For `CCN(CC)S(=O)(=O)c1cc([N+](=O)[O-])ccc1NNC(=O)Nc1ccccc1`, the inhibition was 31.2%.
`CC1CCCC(C)N1CCCNC(=O)c1cc2c(=O)n(C)c3ccccc3c2n1C` (stereo not given) showed an inhibition of 8.51%.
Molecule `COc1ccc(Cl)cc1C(=O)NNC(=S)NC(=O)/C=C/c1ccco1` has an inhibition of 18.7%.
Molecule `COc1ccc(CCNc2ncnc3nc[nH]c23)cc1OC` has an inhibition of 5.03%.
`Cc1ccccc1OCc1nnc(SCC(=O)N2c3ccccc3Sc3ccc(Cl)cc32)o1` gave an inhibition of 11.3%.
In the case of `COc1ccc(C/C(C)=N/NC(=O)c2cc(C)oc2C)cc1`, the inhibition is reported as 2.67%.
Molecule `Cc1ncn(C23CC4CC(CC(O)(C4)C2)C3)n1` has an inhibition of -5.82%.
`COc1ccc(-c2cn3ccsc3n2)cc1` showed an inhibition of 0.76%.
With `CCOC(=O)CN(C)Cc1c[nH]c2ccccc12` the inhibition was -1.3%.
For `COc1cccc(NC(=S)N(Cc2ccc(C)cc2)Cc2ccccn2)c1`, the inhibition was 94.4% (active).
`CCOc1ccc(S(=O)(=O)N(CC(=O)NCC(F)(F)F)Cc2ccco2)cc1` showed an inhibition of -5.48%.
Molecule `Cc1noc(/C=C/N(C)C)c1S(=O)(=O)N1CCCC(C(=O)NCc2ccco2)C1` (stereo not given) has an inhibition of -6.58%.
`CNC(=O)C(=O)N/N=C/c1ccccn1` gave an inhibition of -7.18%.

From PubChem BioAssay AID1063 (University of Pittsburgh Molecular Library Screening Center, 2008)
